Hit rate of the full screen: of about 5,500 compounds, about 2,000 (36%) were called active. Another 18% or so got no clear call; they are omitted. No stated cut-off is given here; in the data, active means normalized growth mostly below about 0.91 (no sharp cut-off); inconclusive means no clear call, values can overlap the other calls; inactive means mostly above about 0.92. Some of the results follow.
Assay: chemical genetic growth profiling, strain panel (AID 1159580);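 further: tested at 20 µM; growth read once vehicle control cultures reached saturation at 30 °C; 1 = growth at the plate median or of vehicle wells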
Conditions: growth OD
[1] = S. cerevisiae deletion strains, locus YAL013W, strain DEP1, stronger effect = lower value
[2] = S. cerevisiae deletion strains, locus YBR229C, strain ROT2, stronger effect = lower value
[3] = S. cerevisiae deletion strains, locus YCL061C, strain MRC1, stronger effect = lower value
[4] = S. cerevisiae deletion strains, locus YDL101C, strain DUN1, stronger effect = lower value
[5] = S. cerevisiae deletion strains, locus YDR150W, strain NUM1, stronger effect = lower value
[6] = S. cerevisiae deletion strains, locus YEL061C, strain CIN8, stronger effect = lower value
[7] = S. cerevisiae deletion strains, locus YGR078C, strain PAC10, stronger effect = lower value
[8] = S. cerevisiae deletion strains, locus YHR030C, strain SLT2, stronger effect = lower value
[9] = S. cerevisiae deletion strains, locus YHR087W, strain rtc3, stronger effect = lower value
[10] = S. cerevisiae deletion strains, locus YJL187C, strain SWE1, stronger effect = lower value
[11] = S. cerevisiae deletion strains, locus YJR043C, strain POL32, stronger effect = lower value
[12] = S. cerevisiae deletion strains, locus YJR075W, strain HOC1, stronger effect = lower value
[13] = S. cerevisiae deletion strains, locus YLR039C, strain RIC1, stronger effect = lower value
[14] = S. cerevisiae deletion strains, locus YLR058C, strain SHM2 (second series), stronger effect = lower value
[15] = S. cerevisiae deletion strains, locus YLR085C, strain ARP6, stronger effect = lower value
[16] = S. cerevisiae deletion strains, locus YLR262C, strain YPT6, stronger effect = lower value
[17] = S. cerevisiae deletion strains, locus YML094W, strain GIM5, stronger effect = lower value
[18] = S. cerevisiae deletion strains, locus YMR219W, strain ESC1, stronger effect = lower value
[19] = S. cerevisiae deletion strains, locus YMR263W, strain SAP30, stronger effect = lower value
[20] = S. cerevisiae deletion strains, locus YNL153C, strain GIM3, stronger effect = lower value
[21] = S. cerevisiae deletion strains, locus YNL298W, strain CLA4 (second series), stronger effect = lower value
[22] = S. cerevisiae deletion strains, locus YNL322C, strain KRE1, stronger effect = lower value
[23] = S. cerevisiae deletion strains, locus YNR030W, strain Alg12, stronger effect = lower value
[24] = S. cerevisiae deletion strains, locus YOL006C, strain TOP1, stronger effect = lower value
[25] = S. cerevisiae deletion strains, locus YPL055C, strain LGE1, stronger effect = lower value
[26] = S. cerevisiae deletion strains, locus YPL241C, strain CIN2, stronger effect = lower value
[27] = S. cerevisiae deletion strains, locus YPR135W, strain CTF4, stronger effect = lower value
[28] = S. cerevisiae deletion strains, locus YNL128W, strain TEP1, stronger effect = lower value
[29] = S. cerevisiae strains, strain wild type, stronger effect = lower value

Measured: normalized growth

CCCn1c(=O)c(C#N)cn(-c2ccc(Cl)cc2)c1=O
active: [10] 0.93 | [13] 0.759
inactive: [1] 1.01 | [2] 0.986 | [3] 1.01 | [4] 0.991 | [5] 1.02 | [6] 0.97 | [7] 0.996 | S. cerevisiae deletion strains, locus YGR229C, strain SMI1, stronger effect = lower value 0.997 | [8] 0.937 | [9] 0.977 | [11] 1.02 | [12] 1.01 | [14] 0.986 | [15] 0.893 | [16] 0.821 | [17] 0.963 | [18] 0.99 | [19] 1 | [20] 1 | [21] 0.961 | [22] 0.979 | [23] 0.99 | [24] 0.924 | [25] 1.04 | [26] 0.982 | [27] 1.03

CC(C)n1cc(C#N)c(=O)n(Cc2ccccc2)c1=O
inactive: [1] 0.992 | [2] 0.994 | [3] 0.991 | [4] 1.02 | [5] 0.923 | [6] 1 | [7] 0.991 | [8] 0.983 | [9] 0.989 | [10] 0.977 | [12] 0.999 | [13] 1.01 | [14] 1 | [15] 0.999 | [16] 1.04 | [17] 0.988 | [18] 1 | [19] 0.967 | [28] 0.994 | [20] 0.984 | [21] 1.05 | [22] 0.996 | [23] 1.01 | [25] 0.979 | [26] 1 | [27] 0.994 | [29] 1.01

CCOC(=O)Cn1c(=O)c(C#N)cn(C(C)C)c1=O
inactive: [1] 1.01 | [2] 1.01 | [3] 0.993 | [4] 1.02 | S. cerevisiae deletion strains, locus YDL134C, strain PPH21, stronger effect = lower value 1.01 | [5] 1.02 | [6] 0.988 | [7] 1.01 | [8] 1.03 | [9] 1 | [10] 1 | [11] 0.998 | [12] 1.02 | [13] 1.02 | [14] 1.01 | [15] 0.976 | [16] 1.01 | [17] 1 | [18] 1.01 | [19] 1 | [28] 0.98 | [20] 1 | [21] 1.04 | [22] 1.01 | [23] 1.02 | [24] 1.03 | [25] 0.984 | [26] 1.02 | [27] 1.02 | [29] 1.01
